The list is not random: actives were taken first. Their share in the collection is about 21%.
Pf growth 96h: Primary qHTS for delayed death inhibitors of the malarial parasite plastid, 96 hour incubation. P. falciparum luciferase reporter growth, 96 h. Potency, µM (top dose mostly 28.7 µM), inactives show at the highest dose activity change, negative = inhibition, most hits filed as inhibitors. hit rate 6.9% among 320,000. AID 504834, 2011; further: potency means the concentration at half of the fitted maximal effect; on the % scale 0 is the no-effect control and ±100 the full control effect
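Compounds incubated with erythrocytes infected by luciferase-expressing P. falciparum (2% hematocrit, 0.05% parasitemia final) for 96 hours, 37 C in 5% CO2. Growth inhibition scored as decreased luciferase luminescence.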
Cycloheximide cs: Cycloheximide Counterscreen for Small Molecule Inhibitors of Shiga Toxin. cell reporter, cycloheximide protein synthesis inhibition counterscreen. hit rate 12% among 300,000. max response, %; in the data active means max response mostly above about 13%, no sharp cut-off; inactive means mostly below about 14%; further: read at 38.3 µM for the half of the compounds with a filed dose; 0% is about no effect
Pf growth 48h: Primary qHTS for delayed death inhibitors of the malarial parasite plastid, 48 hour incubation | P. falciparum luciferase growth in erythrocytes, 48 h | Potency, µM (series often up to 28.7 µM), for inactives: at the top dose activity change, negative = inhibition, actives largely listed as inhibitors | hit rate 5.9% among 310,000 | AID 504832, 2011; further: potency means the concentration at half of the fitted maximal effect; on the % scale 0 is the no-effect control and ±100 the full control effect
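Luminescence readout; reporter = integrated firefly luciferase in P. falciparum. RBC culture at 2% hematocrit, 0.1% parasitemia final, 37 C/5% CO2; decreased signal taken as growth inhibition.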
NS1 function inh: qHTS Assay for Inhibitors of Influenza NS1 Protein Function; hit rate 0.4% among 270,000; AID 2326, 2010; Potency, µM (titrated, usually from 46.1 µM), inactives show top-dose activity, positive = more growth; calls by dose curve; further: potency means the concentration at half of the fitted maximal effect; actives are rising curves; nearly all actives have a fitted effect of over 50% in size
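In this qHTS, NS1 from influenza A is expressed in budding yeast, where it slows growth. Cells are switched from glucose to 2% galactose medium (pH 6.0, -URA), treated with compound, and growth recovery is read at OD600.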
Shiga inhibitor: A qHTS for Small Molecule Inhibitors of Shiga Toxin; hit rate 9.2% among 290,000; inhibition, % at 38.7 µM; AID 2315, 2010; Vero cells, Shiga toxin protein synthesis inhibition reporter; in the data active means inhibition mostly above about 28%, no sharp cut-off; inactive means mostly below about 43%; further: 0% is about no effect
Active calls of the source: *; ? = inconclusive; . = not tested or not shown; [ ] = dose if it differs, or a comment. Unless noted, the call rests on the fitted dose curve; in most records, active means well fitted inhibition curve with a large enough effect; inconclusive means small, poorly fitted or top-dose-only effect, or another doubt; inactive means no such curve, though single readings can be large or run the other way.

SMILES | Pf growth 96h | Cycloheximide cs | Pf growth 48h | NS1 function inh | Shiga inhibitor
Cc1nc2c(ccc3nc(NC(=O)C4CC4)sc32)s1 | 10% | 52* | 35% | . | 85*
Cc1ccc(NC(=O)CCS(=O)(=O)c2ccc3nc(C)sc3c2)cc1 | 127% | 1 | 46% | -2% | 6
COc1ccc(Nc2cc(C(=O)NCCCN3CCOCC3)c3ccccc3n2)cc1 | 57% | -5 | 3% | -4% | 9
CCN(Cc1nc(-c2ccc(OC)cc2)no1)C(=O)c1ccoc1C | 0% | -2 | 3% | -2% | 10
C=CCn1c(=S)[nH]c2nc3c(cc2c1=O)CCCC3 | 38% | 29* | 9% | -6% | 29*
CCc1ccc(OCC(=O)NNC(=S)NC(=O)C2CCCCC2)c(Br)c1 | 9% | 5 | 25% | -35% | -14
Cc1cc(OC(C)C(=O)Nc2ccncc2)ccc1Cl (centres undefined) | 9.3µM* | -1 | ? | -45% | -12
O=C1c2ccccc2C(=O)c2c1cccc2N1CCCC1 | 0% | 43* | 66% | -13% | 56*
CCC/C(=N/NC(=O)c1csc(C)c1C)c1ccc(Cl)s1 | . | 36 | 33% | 6% | 92*
O=S1(=O)C=C(Sc2nc3cc(Cl)ccc3o2)c2ccccc21 | 19% | 18* | ? | 9% | 40
O=C(CCCN1C(=O)/C(=C/c2cccs2)SC1=S)NNC(=O)c1ccncc1 | -2% | 3 | -26% | . | 10
O=C(CSc1ccsc1[N+](=O)[O-])N1CCN(c2ccccn2)CC1 | ? | 22 | ? | . | 32
COc1ccc(C(=O)/C=C2/Sc3cc4c(cc3N2C)OCO4)cc1 | 2.1µM* | 1 | 28% | 6% | -11
COc1ccc([N+](=O)[O-])cc1/C=N/NC(=O)CNC(=O)c1cccc(F)c1 | 1.9µM* | -2 | 26% | -10% | -12
Cc1ccc(NC(=O)N2CCC(NC(=O)C(C)(C)C)CC2)cc1 | 6% | 17* | 0% | 18% | 11
Cc1cc(C)cc(OCCNC(=O)c2ccc(Br)cc2)c1 | 32% | -1 | ? | -3% | -8
COc1ccc(N2CC(C(=O)N[C@H](C(=O)NC(C)c3ccccc3)C(C)C)CC2=O)cc1 (some centres undefined) | 4% | -2 | 7% | -7% | 24
O=C(C[n+]1ccc(/C=N/O)cc1)NCc1ccccc1 | -21% | -1 | -16% | 0% | -6
O=C(N/N=C/c1ccccc1)c1ccco1 | 40% | 36* | 76% | -7% | 100*
Cc1nc(NC(=O)c2cccc(-c3cc4ccccc4oc3=O)c2)ccc1Br | -18% | 2 | 95% | 22% | 31
Cc1ccc(/C([O-])=C(/C(=S)NCc2ccco2)[n+]2ccccc2)cc1 | ? | -1 | . | 4% | -12
Cc1ccn2c(=O)nc(SCC(=O)N3N=C(c4cccs4)CC3c3ccc(F)cc3)nc2c1 (centres undefined) | 4.7µM* | . | ? | . | .
COc1ccccc1CNc1cc(C)ccn1 | 11% | 8 | -2% | -8% | .
CC(C)(C)[C@@H](O)C(Cc1ccc(Cl)cc1)n1cncn1 (some centres undefined) | . | 0 | . | . | -1
CN1/C(=C/C(=O)c2ccc(Cl)cc2)Sc2cc3c(cc21)OCO3 | 9% | 41* | 121% | 17% | 68*
SMILES | Pf growth 96h | Cycloheximide cs | Pf growth 48h | NS1 function inh | Shiga inhibitor
CC(=O)c1c(C)oc2ccc(OCc3ccccc3)cc12 | 43% | 31* | 53% | -47% | 63*
C=C(C)C(=O)OC1(C(F)(F)F)Oc2cc(C)ccc2NC1=O (centres undefined) | -5% | 56* | ? | -37% | 93*
CC(C)Oc1ccc(S(=O)(=O)N2CCOCC2)cc1NC(=O)Cc1cccs1 | ? | . | 13µM* | . | .
Cn1c(SCC(=O)O)nnc1-c1cccc(NC(=O)c2cccc3ccccc23)c1 | -17% | 1 | 22% | 3% | -16
CCCOc1ccc(C2=NNC(c3cccs3)=Nc3ccc(OC)cc32)cc1 | -1% | 57* | ? | ? | 98*
CC(C)N(C)C1CCN(C(=O)Nc2ccc(Cl)cc2)CC1 | 57% | 2 | 0% | -14% | -9
O=C(NCCN1CCCCC1)c1ccc(F)cc1Cl | -6% | 12* | 26% | 18% | 27
N#CCCCSC1=C(C#N)C(c2ccccc2Cl)CC(=O)N1 (centres undefined) | 0% | -4 | ? | -7% | -3
O=C(Nc1ccc(SC(F)F)cc1)c1cc(-c2ccncc2)nc2ccccc12 | 5.2µM* | . | ? | . | .
c1coc(Cn2c(SCc3nc4ccccc4[nH]3)nnc2-c2cccs2)c1 | 10µM* | -3 | -22% | 3% | -4
CCC(=O)N1CCc2cc(OC)c(OC)cc2C1COc1ccccc1OC (centres undefined) | -8% | 7 | ? | . | -9
CC12CCC(C/C1=N\N=C1\NC(=O)/C(=C\c3ccc(Cl)cc3)S1)C2(C)C (centres undefined) | ? | 10 | 40% | 2% | -11
COc1ccc(NC(=S)NC(=O)c2ccc(Br)o2)cc1 | 23% | 67* | 0% | 3% | 96*
CN(C)S(=O)(=O)c1cccc(C(=O)C2=C3SC=C(c4ccccc4)N3CC2)c1 | 3.3µM* | 3 | -19% | -5% | 12
Cn1c(NCc2cccc(Br)c2)nc2ccccc21 | -4% | 13* | -12% | -15% | 26*
Cc1ccc(/C(O)=C2\C(=O)C(=O)N(CCc3c[nH]c4ccccc34)C2c2cccnc2)cc1 (centres undefined) | 7% | 12 | 0% | . | 15
O=C(/C=C/c1cccc([N+](=O)[O-])c1)NCCSCc1cccc(Cl)c1 | 14% | -1 | 1% | -43% | -5
CC1CCCCN1CCn1c(=S)[nH]c2cc3c(cc2c1=O)OCO3 (centres undefined) | 4% | 6 | -2% | . | 16
C#CCn1cc(Cl)cc(C(=O)Nc2ccccc2)c1=O | 0% | 17* | 25% | -7% | 2
COc1ccc(C(=O)NCCCOc2cccc(NC(C)=O)c2)cc1 | ? | 3 | -17% | -1% | 13
COc1ccccc1C1(CC(=O)Nc2nccs2)CCOC(C(C)C)C1 (centres undefined) | 13µM* | 1 | ? | 2% | 12
CCOc1cccc(-c2c(C(=O)N/N=C(\C)c3cccnc3)nnn2-c2nonc2N)c1 | ? | -8 | 4% | 7% | -17
Cc1ccc(NC(=O)CSc2ccccc2NC(=O)c2cccc(Cl)c2)cc1Cl | 34% | -2 | 17% | 11% | -14
O=[N+]([O-])c1cccc(S(=O)(=O)NCc2ccncc2)c1 | 50% | -3 | 34% | 11% | -10
CCN(CC)CC#CC(OC)(c1ccccc1)c1ccccc1 | ? | 1 | ? | -2% | -5
Oc1ccccc1CN1CCC(C(O)(c2ccccc2)c2ccccc2)CC1 | 0% | -5 | 7.4µM* | 2% | -17

Screens from PubChem BioAssay.
